High-throughput results (PubChem)
GLP-1R agonist: activates the human GLP-1 receptor | HEK293 GLP-1R CRE-luciferase, luminescence, 4-6 h; cells express a hypersensitive GLP-1R form | Potency, µM (highest dose often 45.6 µM), usual class: activators | 380,000 compounds, 0.007% hits
Target sequence (P43220 whole entry, looked up): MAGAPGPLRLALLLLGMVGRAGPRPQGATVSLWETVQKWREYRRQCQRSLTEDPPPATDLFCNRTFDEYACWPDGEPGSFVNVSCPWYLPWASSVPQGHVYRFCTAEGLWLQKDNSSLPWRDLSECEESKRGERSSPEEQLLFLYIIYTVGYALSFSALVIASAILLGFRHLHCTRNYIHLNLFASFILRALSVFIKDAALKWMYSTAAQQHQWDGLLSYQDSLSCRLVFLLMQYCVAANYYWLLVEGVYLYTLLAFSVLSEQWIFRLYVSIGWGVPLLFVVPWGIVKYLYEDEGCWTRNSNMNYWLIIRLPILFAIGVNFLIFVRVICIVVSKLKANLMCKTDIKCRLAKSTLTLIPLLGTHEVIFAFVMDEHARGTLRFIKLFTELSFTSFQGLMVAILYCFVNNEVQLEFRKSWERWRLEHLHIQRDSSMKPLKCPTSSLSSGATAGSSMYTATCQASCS
HEK293 tox: cytotoxic in the GLP-1 receptor inverse agonist counter-screen | HEK293 cAMP-luciferase reporter cells, luminescence, 24 h | 410,000 compounds, 0.13% hits | Potency, µM (top dose mostly 38.3 µM), hits mostly inhibitors | AID 624418;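 also: loss of luciferase light is scored as toxicity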
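A 23 nL compound transfer followed 12 hours of cell culture at 37 deg C; exposure then lasted 24 hr. Luciferase assay detection reagent was dispensed and plates read for luminescence after a 12 min room-temperature wait.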
GLP-1R inv ag: GLP-1 receptor (human) inverse agonism; Potency, µM (highest dose often 38.3 µM), usual class: inhibitors; 410,000 compounds, 1.6% hits; HEK293 GLP-1R CRE-luciferase, luminescence, 24 h; GLP-1R form is constitutively active; AID 624417; also: nearly all actives have a fitted effect of over 55% in size
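qHTS in 1536-well format: reporter HEK293 cells expressing constitutive GLP-1R activity in DMEM + 10% Nu serum, 24 hr with compounds at 37 deg C, luminescence read after 12 min with detection reagent.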
ClpP mod: qHTS Assay for Activators of ClpP | purified B. subtilis ClpP, FRET peptide cleavage, 20 min | Potency, µM (doses to about 57.5 µM) | 340,000 compounds, 1.9% hits | AID 651965, 2013; active = well fitted falling curve with a large enough effect; inconclusive = small, poorly fitted or top-dose-only effect; inactive = no such curve, though single readings can be large or run the other way; also: the source files actives as falling curves though it sought activators and does not explain the sign; nearly all actives have a fitted effect of over 65% in size
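ClpP 10 microg/mL final, pH 8 Tris/KCl buffer with BSA, glycerol, Tween-20; compound pinned in; FRET-FV substrate; RT 20 min; Ex320/Em430; ΔFRET vs ADEP 5.8 microM, DMSO, no enzyme.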
Of the large screens only hits and unclear results are named; the others gave an inactive call. Only some compounds are listed: those with a hit (about 3.2% of all), similar ones and a draw of the others. Unless noted, calls follow the shape of the dose curve; as a rule, active = well fitted curve in the direction sought with a large enough effect; inconclusive = small, poorly fitted or top-dose-only effect, or another doubt; inactive = no such curve, though single readings can be large; an effect the other way counts as inactive or inconclusive.

Cc1ccccc1OCC(O)CNC1CCC(NCC(O)COc2ccccc2C)CC1 (centres undefined)	HEK293 tox inconclusive, GLP-1R inv ag 1.3µM (no result: ClpP mod)
COc1ccc(-c2cc(C(F)(F)F)nc(SCCC(=O)NCc3ccccc3)n2)cc1	ClpP mod 13µM
CCc1ccc2oc(-c3cc(NC(=O)c4cc(OC)c(OC)c(OC)c4)ccc3O)nc2c1	none (no result: GLP-1R agonist)
Cc1ccc(C)c(N(C)S(=O)(=O)c2ccc3[nH]cc(C(=O)NCCN4CCOCC4)c(=O)c3c2)c1	ClpP mod 18µM
COc1cccc(C2=Cc3ccc(F)cc3C(CC(C)=O)N2c2ccc(C#CC3(O)CCCCC3)cc2)c1 (centres undefined)	GLP-1R inv ag 5.01µM, ClpP mod inconclusive
CCN(CC)c1ccc(C(=O)Nc2cccc(F)c2)cc1	GLP-1R inv ag 5.6µM
Cc1[nH]n(-c2ccccc2)c(=O)c1/C=N/O	none
Cc1c(Cl)cccc1NC(=O)CSc1ncc2c(n1)-c1ccccc1N(C)S2(=O)=O	none (no result: GLP-1R agonist)
Cc1nc(Nc2ccc(Cl)c(Cl)c2)sc1C(=O)Nc1ccccc1	HEK293 tox inconclusive, GLP-1R inv ag inconclusive, ClpP mod inconclusive
O=c1c2c(nc3cc(-c4ccc(F)cc4)[nH]n13)CCC2	ClpP mod 6.3µM
COc1ccccc1C(c1c(N)n(C)c(=O)n(C)c1=O)C(C)[N+](=O)[O-] (centres undefined)	none (no result: ClpP mod)
Cc1oc(-c2ccc(Cl)cc2)nc1CSCC(=O)NCc1ccccc1Cl	ClpP mod 32µM (no result: GLP-1R agonist)
CCN(CC)CC(=O)Nc1ccc(-c2nc3cc(NC(=O)CN(CC)CC)ccc3o2)cc1	HEK293 tox inconclusive
Cc1cc2nc(C)c(Cc3ccccc3)c(=O)n2[nH]1	ClpP mod 14µM
CCN(CC)CC#CCC(O)(c1ccccc1)c1ccccc1	GLP-1R inv ag inconclusive
COc1ccccc1CNC(=O)C1CCCN(S(=O)(=O)c2ccc3c(c2)oc(=O)n3C)C1 (centres undefined)	none
Nc1ccc2c(c1)[nH]c(=O)c1ccccc12	ClpP mod 20µM
Oc1c(C(c2ccc(Cl)cc2)N2CCCC2)cc(Cl)c2cccnc12 (centres undefined)	HEK293 tox inconclusive, GLP-1R inv ag 5.6µM
COc1ccc(-c2cc(C(F)(F)F)nc(SCC(=O)Nc3cc(C)on3)n2)cc1	ClpP mod 4µM
CCOC(=O)c1cccc(NC(=O)C(CC(C)C)N2Cc3ccccc3C2=O)c1 (centres undefined)	GLP-1R inv ag inconclusive (no result: GLP-1R agonist)
COCCCn1c(C(=O)N2CC(C)OC(C)C2)cc2c(=O)n3cccc(C)c3nc21 (centres undefined)	none
Cc1[nH]nc2c1C(c1ccccc1)C1=C(CC(C)(C)CC1=O)N2 (centres undefined)	ClpP mod 28µM
CCOC(=O)c1ccc(NC(=O)CCNS(=O)(=O)c2cc(Br)cnc2N)cc1	GLP-1R inv ag inconclusive
CC(C)CCn1cnc2c(oc3nc4c(cc32)CCCC4)c1=O	GLP-1R inv ag 8.9µM
CCOC(=O)c1cc(-c2ccc(C)cc2)n(CCC(=O)Nc2ccc(OC)c(OC)c2)c1C	GLP-1R inv ag inconclusive
O=C(CCc1ccccc1)NC(=S)Nc1cccc(C(=O)O)c1	none
Cc1ccc(-c2csc(-c3nc(-c4ccc(Br)s4)cs3)n2)cc1	none (no result: GLP-1R agonist)
CSc1nc2nccc(-c3ccc(-c4ccccc4)cc3)n2n1	ClpP mod 28µM
CCCCN(CC)Cc1ccc(CNS(=O)(=O)c2cc3c(cc2Cl)NC(=O)CO3)o1	none (no result: GLP-1R agonist)
CCOC(=O)CSc1nc(N)c(C#N)c(-c2cccs2)c1C#N	none
Cc1cc2c(cc1C)CSC(c1ccccc1OC(=O)C(C)(C)C)SC2	GLP-1R inv ag 10µM
O=C(N/N=C/c1ccccc1O)c1ccc2c(c1)OCO2	GLP-1R inv ag inconclusive (no result: ClpP mod)
Cc1ccc(NC(=O)c2cc(S(=O)(=O)NCCc3ccc(Cl)cc3)ccc2F)cc1	GLP-1R inv ag 11µM (no result: GLP-1R agonist)
COc1ccc2[nH]c(C(=O)O)c(CCN3C(=O)c4ccc(C(=O)O)cc4C3=O)c2c1	none
CCCOc1ccc(C(=O)N2CCN(Cc3ccc4c(c3)OCO4)CC2)cc1	GLP-1R inv ag 7.94µM
CN1CCN(CCNC(=O)c2ccc3nc(-c4ccc(F)cc4)c(-c4ccc(F)cc4)nc3c2)CC1	HEK293 tox inconclusive, GLP-1R inv ag 5.6µM
O=C(COC(=O)c1ccc2ncsc2c1)NC(=O)C1CCCCC1	none (no result: GLP-1R agonist, HEK293 tox, GLP-1R inv ag)
CC(C)(C)NC(=O)NC(=O)CSc1ccc(S(=O)(=O)N2CCOCC2)cn1	none
CN(c1nc2ccccc2nc1Cl)S(=O)(=O)c1ccccc1	GLP-1R inv ag 10µM (no result: ClpP mod)
